The record followed here is PubChem BioAssay (EPA / NIEHS).

Where “and” joins values, the source holds several entries; their conditions need not be identical. Identical values can stand only once. Calls of active or inactive are those of the source. Rule for the calls: active = hit-call score of the fitted dose curve at least 0.9, where 1 is the maximum; inactive = score below 0.9.

This experiment in a line: CCTE_Shafer_MEA_acute_spike_number: CCTE's Neural Acute Assay for Total Number of Spikes, Shafer Lab (AID 2284008).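 For AC50: curve fitted for decrease in spike count so AC50 reflects inhibitors.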 On the procedure: CCTE_Shafer_MEA_acute assay is conducted using Axion Biosystems 48 well microelectrode array (MEA) plates and Maestro recording system. Each well of the MEA plate contains a grid of 16 microelectrodes embedded in the culture surface. Electrically active cells, such as neurons, can be cultured over the electrodes, and electrical activity in these cells can be recorded extracellularly. The spontaneous firing of neurons is captured from each electrode on a microsecond timescale providing both temporally and spatially precise data. […] The CCTE_Shafer_MEA_acute assay uses primary cultures of rat cortical neurons. As these cultures mature over time, neural networks develop functional activity and form cohesive networks in which electrical activity can be highly coordinated. Baseline 40-minute recordings are made on days post-plating 13 or 15, followed by a secondary 40-minute recording after chemical exposure.CCTE_Shafer_MEA_acute_spike_number is a component of the CCTE_Shafer_MEA_acute assay. It measures the total number of spikes (action potential firings) in a 40-minute recording in a microelectrode array (MEA) using Axion Biosystems Maestro 768 channel amplifier with the AxIS adaptive spike detector. The recordings before and after chemical treatment are used to calculate a percent change in the spike number in each well. Data from the assay component CCTE_Shafer_MEA_acute_spike_number was analyzed into 1 assay endpoint. This assay endpoint, CCTE_Shafer_MEA_acute_spike_number, was analyzed in the negative analysis fitting direction relative to DMSO as the negative control and baseline of activity. Using a type of functional reporter, gain or loss-of-signal activity can be used to understand electrical activity.
Spontaneous activity in the cortical cultures was recorded using an Axion Biosystems Maestro 768 channel amplifier and Axion Integrated Studios (AxIS) v1.8 (or later) software. The amplifier recorded from all channels simultaneously (gain = 1200 x; sampling rate = 12.5 kHz/channel): raw signals were filtered with a Butterworth band-pass filter (300-5000 Hz), which filters out slower local field potentials leaving only fast potentials, i.e., "spikes", arising from extracellular currents associated with action potentials (Pine 2006; Wheeler and Nam 2011). On-line spike detection of filtered signals was conducted with the AxIS adaptive spike detector, using a threshold of 8x the root mean squared (rms) noise on each channel. Any electrodes with rms noise levels greater than 5 uV were grounded (e.g., no data were recorded). Once grounded, an electrode was grounded for the duration of the experiment. All recordings were conducted at 37 C. Wells were deemed usable if on the day of the exposure >/= 10 electrodes were active (defined as >/= 5 spikes/min). On DIV 13 or 15, a minimum of three wells from one cortical culture preparation were treated with each compound (0.03-40 uM). Prior to recording baseline activity, each mwMEA plate was placed in the Maestro at 37 C and allowed to sit for 20 min while firing rates stabilized. Baseline activity (40 min) was recorded before the addition of each compound. An additional 40 min of spontaneous activity was recorded in the presence of each compound. Changes in network parameters relative to baseline were assessed following compound treatment.
As for `Cc1cc(CCN2CCN(c3nsc4ccccc34)CC2)cc2c1NC(=O)CC2(C)C`, the AC50 (as a rule, the concentration giving half of the maximal activity seen) is 8.94 µM (active).

For `CCCCCCCCCCCCc1ccccc1S(=O)(=O)O`, the compound was classed as inactive.

Turning to `CN1CCN(c2ccccc2/C=C2\SCCN(c3ccc(Cl)c(Cl)c3)C2=O)CC1`, the half-maximal activity concentration (AC50) is 10.3 µM (active).

For `O=c1c(-c2ccc(O)cc2)coc2cc(O)ccc12`, the half-maximal activity concentration (AC50) was 3.28 µM (active).

For the compound `NC(=O)N(O)[C@@H]1C=C[C@H](Oc2cccc(Oc3ccc(F)cc3)c2)C1`, the compound was classed as inactive.

Regarding `CN1CCC[C@H]1c1cccnc1`, the outcome was inactive.

On to `OCCC(F)(F)C(F)(F)C(F)(F)C(F)(F)C(F)(F)C(F)(F)C(F)(F)C(F)(F)F`, for which the outcome was inactive.

`CCCCCCCCCCCCN1CCCC1=O`: the outcome was inactive.

For the compound `CCC(=C(c1ccc(O)cc1)c1ccc(OCCN(C)C)cc1)c1ccccc1`, the outcome was inactive.

Consider `CCCOc1sc(C(=O)N2CCC(c3cc(CN)ccc3F)CC2)c(C)c1Br`, for which the compound was called inactive.

As for `CC#C[C@]1(O)CC[C@H]2[C@@H]3CCC4=CC(=O)CCC4=C3[C@@H](c3ccc(N(C)C)cc3)C[C@@]21C`, the AC50 is 1.74 µM (active) and 2.84 µM (active).

As to `CC(C)CCCCCCOC(=O)CCCCC(=O)OCCCCCCC(C)C`, the compound was called inactive.

Turning to `O=C(O)c1ccccc1C(c1ccc(O)cc1)c1ccc(O)cc1`, the call was inactive.

As to `CN(C)C=O`, the outcome was inactive.

For the compound `CCCCCCCCCCCCCCCS(=O)(=O)Oc1ccccc1`, the compound was called inactive.

Consider `CC(=O)NC1(c2cccc(F)c2)CCN(CC[C@@]2(c3ccc(Cl)c(Cl)c3)CN(c3ccccc3)C(=O)CO2)CC1`, for which the AC50 was 1.47 µM (active).

Turning to `OC1CCC(C2CCCCC2)CC1` (stereo unspecified), the AC50 was 20 µM (active).

On to `CC(C)(C)c1cc(C(C)(C)C)c(O)c(C(C)(C)C)c1`, for which the call was inactive.

`Oc1cc2ccccc2c2ccccc12`: the result was inactive.

With `CC[C@H](c1ccc(O)cc1)[C@@H](CC)c1ccc(O)cc1`, the result was inactive.

`CCc1ccc(CCOc2ccc(CC3SC(=O)NC3=O)cc2)nc1` (stereo unspecified): the outcome was inactive.
